Only a selection was taken, and hits are over-represented in it overall.
Tgondii IFNg: inhibitors of Toxoplasma gondii growth with IFN-gamma; activity change, negative = inhibition, % (no concentration beside the values); Toxoplasma gondii growth in IFN-gamma-treated host cells; hits give low values; AID 1259416; 69,000 compounds, 3.8% hits; in the data active means activity change below about -70%, passing the limit was not always enough;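 further: host cells are HeLa cells infected with Toxoplasma gondii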
* = called active by the depositor; ! = a repeat was not active.

SMILES	Tgondii IFNg
O=C(N[C@H]1CCCNC1)c1cn(C/C=C/c2ccccc2)nn1	-6
Cc1cccc(NCc2cc3cc(C)cc(C)c3[nH]c2=O)c1	35
COCCN1C[C@H]2[C@@H](OC)CCN(C(=O)c3cc(C4CC4)on3)[C@H]2C1	-26
Cc1noc(C)c1NC(=O)N(C)C[C@H]1Oc2cc(C#CCN(C)C)ccc2S(=O)(=O)N([C@H](C)CO)C[C@@H]1C	50
CC(C)Oc1ccc2c(=O)c(-c3ccccc3)coc2c1	431
COc1cccc(-n2cc(CN(C)Cc3cc(F)ccc3F)cn2)c1	11
Cc1cccc(C)c1NC(=O)C(=O)NCCc1csc(-c2cccc(F)c2)n1	25
O=C(C1CCC1)N1CCc2c([nH]c3ccccc23)C1c1ccc(Cl)cc1 (centres undefined)	-40
O=S(=O)(NCCc1csc(-c2ccc(Cl)cc2)n1)c1ccc(F)cc1F	-11
CCCCNC(=O)N1CCC2(CC1)COCCN(Cc1ccncc1)C2	-12
CC1CCCCN1S(=O)(=O)c1ccc(NC(=O)c2cnccn2)cc1 (centres undefined)	58
COc1cccc(-n2c(=O)c(C(=O)Nc3ccccc3Cl)c(O)c3cccnc32)c1	65
CC(C)(C)c1[nH]cnc1/C=c1\[nH]c(=O)/c(=C/c2ccccc2)[nH]c1=O	-87*
CCn1cc(C(CNC(=O)Nc2cccc(SC)c2)c2cccnc2)c2ccccc21 (centres undefined)	-111*
CCC[C@H](Nc1nc(-c2ccc(NC(=O)NCC)c(OC)c2)ncc1C)c1cccnc1	-78*
c1cnc(N2CC3(CCN(c4nccs4)C3)C2)nc1	-4
Cc1ccc(C(=O)N2CCC(Cc3cccc(C(=O)O)c3)CC2)c(=O)n1C	2
COc1ccccc1-n1nnc(C(=O)NC2(C)CCS(=O)(=O)C2)c1C (centres undefined)	1
CC(C)CN1C[C@@H]2[C@@H](C1)C(=O)NC21CCN(C(=O)Nc2ccc(Cl)cc2)CC1	-109*
CCOC(=O)c1nn(CC(C)C)c2c1CN(C(=O)c1csc3c1CCCC3)CC2	-2
O=C1NC2(CCN(C(=O)c3cnccn3)CC2)CC1c1ccccc1 (centres undefined)	6
CCCCN(CCCNc1nc(C(=O)OCC)nc2ccccc12)c1ccccc1	-78*
Cc1cc(C)c(NC(=O)c2nc(Nc3ccccc3)c3ccccc3n2)c(C)c1	-78*
CN(C)C(=O)N1CC2(COC(C(=O)NCCc3cccnc3)C2)c2ccccc21 (centres undefined)	-2
CCO[C@H]1COC[C@@H]1NC1CCN(c2cccc(C)c2C)CC1	0
SMILES	Tgondii IFNg
O=C(NC12CC3CC(CC(C3)C1)C2)c1cccnc1	6
CCCCn1c(=O)cc(O)c2ccccc21	-3
Cc1cccc(-c2ocnc2C(=O)Nc2nnc(-c3ccco3)s2)c1	33
CCOc1ccc(C(=O)N2CCC3(CC2)Nc2ccc(Cl)cc2-n2cccc23)cc1	-53
O=C(NC1CC1)N1CCOC2(CCCN(c3cccc(F)c3)C2)C1 (centres undefined)	119
CS(=O)(=O)N1CCc2cc(NC(=O)c3ccnn3C(F)F)ccc21	4
COCCN1C(=O)CCc2cc(NC(=O)C3CCC3)ccc21	31
CC1CCN(C(=O)c2csc(-c3ccc(N4CCCC4)nc3)n2)CC1	-47
Cc1ccc2c(n1)N(CCn1cccn1)CCN(CC1CCOC1)C2 (centres undefined)	4
Cc1cc(C)n(CCCN(C)C(=O)c2cnn3ccn(C)c23)n1	11
CC(C)(C)CN1CC2(CCN(C(=O)Cc3ccc(Cl)cc3)C2)C1	3
CCOc1ccc(-c2ccc(OCCNC(=O)c3sc(-c4ccccc4)nc3C)nn2)cc1	2
Cc1cc(Cl)ccc1OCCCC(=O)NO	-83*
COc1ccc(C2c3[nH]c4ccccc4c3CCN2C(=O)c2ccc(Br)cc2)cc1 (centres undefined)	-89*
Cc1oc(-c2ccc(NC(=O)c3ccccc3F)cc2)nc1Cn1cccn1	-59
CC1(C(=O)NCc2ccc(F)cc2F)CCN(C(=O)c2ccc(C(C)(C)C)cc2)CC1	-91*
O=C(Nc1ccc(F)cc1F)N1CCCCC1CCn1ccnc1 (centres undefined)	18
CCc1nc(C)c(C(=O)N(C)Cc2ccc3nsnc3c2)o1	-3
CCc1nnc(CN2CCC3(CCCO3)CCC2=O)o1 (centres undefined)	-1
NC(=O)N1Cc2nccn2CC(Cn2cccn2)C1 (centres undefined)	81
Cc1ccc(-c2coc(-c3ccc(NC(=O)Nc4ccc(F)cc4F)cc3)n2)c(C)c1	3
Cc1nsc(NC(=O)N(C)CC2COc3ccccc3O2)n1 (centres undefined)	103
CN1CCN(CCC(=O)N2CCN(c3nsc4ccccc34)CC2)CC1	25
CCOC(=O)c1cc(C(N)=S)c(C)nc1C(F)(F)F	-79*
CCN(CC)CCOC(=O)C1(C2CCCCC2)CCCCC1	-10
SMILES	Tgondii IFNg
C=CCNc1ccccc1C(=O)NCCNC(C)=O	4
COc1ccc2[nH]cc(CCNc3ccc(S(=O)(=O)c4ccc(Cl)cc4)nn3)c2c1	37
O=C(c1cccc(F)c1)N1CCC2(CC1)Nc1ccc(Cl)cc1-n1cccc12	-63
Cc1nc(OCC(=O)NCc2ccc(F)cc2)c2ccccc2n1	0
CC(C)Nc1ncnc2c1CCN(C(=O)N1CCOCC1)CC2	25
CCOc1ncccc1-c1ccc(C(C)NC(C)=O)cc1 (centres undefined)	7
O=C(NCCc1csc(-c2ccc(F)cc2)n1)C(=O)Nc1ccccc1F	-60
COc1ccc(CCCC(=O)N2CCCC3(CN(C)C(=O)O3)C2)cc1 (centres undefined)	-6
CCOc1ccc(C(=O)NCCc2sc(-c3ccc(Cl)cc3)nc2C)cc1	-82*
Cc1c(C(=O)N(C)Cc2cnn(-c3ccccc3)c2)cnc2ccnn12	-3
Nc1ccccc1SCC(O)Cn1ccc2ccccc21 (centres undefined)	-45
Cc1cc(Nc2nc(N[C@@H](C)c3ccc(F)cc3)c(C#N)cc2F)n[nH]1	-75*
COc1ccc(C(C)=O)cc1CSc1nc2ccc(C(F)(F)F)cc2[nH]1	-52
O=C1CCC2(CCN(C(=O)C3CC3)CC2)CN1CC1CCOCC1	-8
Cc1nnc(N2C[C@@H](Oc3ccccn3)[C@@H]3OCCC[C@@H]32)s1	-46
CCn1c(C2CCN(C(=O)Cc3nc4ccccc4[nH]3)CC2)nn(C)c1=O	1
Oc1c(Cl)cc(Cl)cc1C1Nc2cc(Cl)c(C(F)(F)F)cc2N1 (centres undefined)	-88*
CC(C)N(C(=O)NC(=O)c1csnn1)C(C)C	12
CNC(=O)[C@@H](NC(=O)[C@H](CC(C)C)[C@H](O)C(=O)NO)C(C)(C)C	14
O=C1CCC2(CCN1)CCN(c1ncccc1Cl)CC2	-3
COc1ccc(-c2ccnc(-c3cccs3)n2)cc1	-103*
Fc1ccc(C2Oc3ccc(Cl)cc3C3=C2C(c2ccccc2)n2ncnc2N3)cc1 (centres undefined)	-23
Cc1cc(OC(=O)C(c2ccccc2)C2CCCC2)c(Cl)c(C)c1Cl (centres undefined)	32
CN(C)N=Nc1ccc(C(=O)O)cc1	24
O=C(Nc1nc(C23CC4CC(CC(C4)C2)C3)cs1)c1ccccc1	-107*

High-throughput results: PubChem, Broad Institute
